Results published in PubChem BioAssay AID2685 (National Center for Advancing Translational Sciences (NCATS), 2010).
Hit rate of the full screen: of about 320,000 compounds, about 2,100 (0.66%) were called active. Another 53% or so got no clear call; they are omitted. Calls follow the shape of the dose curve; as a rule, active = well fitted inhibition curve with a large enough effect in the signal ratio, with a control signal flat (not every such curve was filed as active); inconclusive = small, poorly fitted or top-dose-only effect, or effect the other way, or a change in a side signal; inactive = flat fitted curve, though single readings scatter; the % refers to the signal ratio. Shown is part of a subset that was picked to be rich in actives.

Test: qHTS Assay for Lipid Storage Modulators in Drosophila S3 Cells;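 as to cell number change: cells counted by Cell Tracker Red CMTPX staining in the red channel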; as to lipid storage change, negative = inhibition: % is scaled to controls: 0 for no effect and ±100 for the full control effect
Conditions: BODIPY lipid droplet fluorescence, 18-24 h, cells fed with added oleic acid; cell number change: measured here: cell count max response; series mostly up to 46.1 µM; lipid storage change, negative = inhibition: at the top concentration
Summary of the method: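 Laser-scanning cytometry quantifies lipid droplet accumulation (500–530 nm total intensity; droplet/cell object ratio) in oleic acid-fed (400 uM added) Drosophila S3 cells treated with a concentration series. 20 uM Triacsin C defined 100% inhibition.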
Potency is read from the fitted curve at half-maximal effect.

Row | Structure (SMILES) | lipid storage change, negative = inhibition | cell number change [%] | outcome | Potency
1 | CC(C)CC(=O)Nc1ccc(N2CCOCC2)cc1 | -2.97% (inactive) | -6.68 |  | 
2 | Nc1ccc(C(=O)OCCCc2nc3cc4ccccc4cc3[nH]2)cc1 |  | -15.5 |  | 25.9 µM (active)
3 | CCC(C)Sc1ccc([C@H]2N[C@@](Cc3ccccc3)(C(=O)OC)[C@H]3C(=O)N(C)C(=O)[C@@H]23)cc1 (stereo not given in full) | -6.01% (inactive) | 17.3 |  | 
4 | CCS(=O)(=O)c1nc(S(=O)(=O)c2ccc(C)cc2)c(NCc2ccccn2)s1 | -3.31% (inactive) | 2.5 |  | 
5 | Cc1cc(/C=N/Nc2nc(N3CCOCC3)nc(N3CCOCC3)n2)c(C)n1-c1ccccc1 | 0.381% (inactive) | 2.32 |  | 
6 | CCCCN1C(=O)C(=O)N(CC(=O)Nc2cc(OCC)c(N3CCOCC3)cc2OCC)C1=O | 9.77% (inactive) | -17.5 |  | 
7 | COc1ccc(C2C(C(=O)N3CCCCC3)CC(=O)N2c2ccc(OC)cc2)cc1 (stereo not given) | 20.1% (inactive) | -20 |  | 
8 | C=CCOC(=O)C1=C(C)NC(=O)NC1c1cc2c(cc1Br)OCO2 (stereo not given) | -3.77% (inactive) | -17.1 |  | 
9 | CNC(=O)C(=O)Nc1cc2c3c(c1)CCN3C(=O)CC2 |  |  | inactive | 
10 | COC(=O)C(C)n1nc(C)n(-c2ccc(C)cc2)c1=O (stereo not given) | -18.3% (inactive) | -11.2 |  | 
11 | C=CCN1CC(=O)N2C(C)c3[nH]c4ccccc4c3C[C@H]2C1=O (stereo not given in full) | 8.32% (inactive) | 1.11 |  | 
12 | Cc1cc(C)c(S(=O)(=O)Nc2nnc(C)s2)c(C)c1 |  | -0.995 | inactive | 
13 | CCCCn1c(=O)[nH]c(=O)c2c1nc(-c1cc(Br)c(OCC)c(OC)c1)n2C | -29.7% (inactive) | 15 |  | 
14 | COc1ccc2[nH]c(=O)c(CNc3ccc(C)cc3C)cc2c1 | 7.28% (inactive) | -6.94 |  | 
15 | O=C1[C@@H]2[C@H](C(=O)N1n1cnnc1)[C@H]1C=C[C@@H]2C1 | 6.88% (inactive) | 1.74 |  | 
16 | CC(C)CC(NC(=O)COc1ccccc1)C(=O)O (stereo not given) | -9.58% (inactive) | 23.7 |  | 
17 | N#CC(c1ccc(F)cc1)c1ccc(C(=O)c2ccccc2)cc1 (stereo not given) | -0.44% (inactive) | -0.0722 |  | 
18 | COC(=O)c1ccc2c(=O)n(CCCCCC(=O)O)c(=S)[nH]c2c1 | 5.22% (inactive) | 9.06 |  | 
19 | C=CCNC(=O)/C(C#N)=C\c1cc(Cl)c(O)c(OCC)c1 | -22% (inactive) | 2.03 |  | 
20 | CCCS(=O)(=O)c1nc(S(=O)(=O)c2ccc(C)cc2)c(N2CCN(C)CC2)s1 |  |  | inactive | 
21 | O=S(=O)(c1ccc(Oc2ccc(Br)cc2)cc1)N1CCOCC1 |  | -10 |  | 13 µM (active)
22 | Cc1ccc(NC(=O)Nc2cccc([N+](=O)[O-])c2)cc1F |  | -9.68 |  | 9.2 µM (active)
23 | O=C(CSc1nnnn1C1CCCCC1)Nc1ccc(F)cc1 | 0.247% (inactive) | -9.49 |  | 
24 | CCOC(=O)C1=C(C)N=C2SCCC(=O)N2C1c1cccs1 (stereo not given) | 9.97% (inactive) | -2.29 |  | 

Row | Structure (SMILES) | lipid storage change, negative = inhibition | cell number change [%] | outcome | Potency
25 | Fc1ccc(-n2c(CN3CCCCC3)n[nH]c2=S)cc1 |  | -100 |  | 1.64 µM (active)
26 | CCOc1ccc(NC(=S)N2CCC(c3nc4ccccc4[nH]3)CC2)cc1 |  | 0.472 | inactive | 
27 | COc1ccccc1NC(=O)C1=C(C)Nc2nnnn2C1c1cc(Br)ccc1OC (stereo not given) | -8.87% (inactive) | 1.78 |  | 
28 | COc1ccccc1C1(CC(=O)Nc2nccs2)CCOC(C(C)C)C1 (stereo not given) | -11.8% (inactive) |  |  | 
29 | O=C(Nc1ccc(S(=O)(=O)N2CCCCC2)cc1)C1CC1 | 11.8% (inactive) | 19.3 |  | 
30 | CCN(CC)C(=O)C1CCCN(C(=O)c2oc3ccc(C)cc3c2C)C1 (stereo not given) | 2.31% (inactive) | 15.6 |  | 
31 | Fc1ccc(F)c(CN2CCN(c3ncccn3)CC2)c1 | 16.3% (inactive) | -0.405 |  | 
32 | CCOC(=O)C1=C(COc2ccccc2)NC(=O)NC1c1cccc([N+](=O)[O-])c1 (stereo not given) |  | 3.89 |  | 9.2 µM (active)
33 | c1ccc(C[C@H]2CNCCN2CCc2cccc3ccccc23)cc1 |  | -0.264 | inactive | 
34 | Cc1nc(SCC(=O)NC(=O)NC2CCCCC2)nc(C)c1C | -12.8% (inactive) | -13.4 |  | 
35 | Cc1ccc(Nc2cc(C)nc3ncnn23)c(Cl)c1 |  | 1.99 | inactive | 
36 | CC(=O)N1c2ccc(S(=O)(=O)N(C)CC(=O)NC3CCCCC3C)cc2CC1C (stereo not given) |  |  | inactive | 
37 | O=C1CC(c2ccccc2)CN1S(=O)(=O)c1ccccc1 (stereo not given) |  | -20.2 |  | 20.6 µM (active)
38 | COC(=O)c1ccc(OC(=O)CCN2C(=O)C3C4c5ccccc5C(c5ccccc54)C3C2=O)cc1 (stereo not given) |  | -1.2 | inactive | 
39 | Cc1ccccc1COC(=O)c1nn(-c2ccccc2)nc1N | -1.71% (inactive) | 3.63 |  | 
40 | CCOc1ccc(Nc2cc3n(c(=O)n2)CCc2cc(OC)c(OC)cc2-3)cc1 | -11.1% (inactive) | -17.4 |  | 
41 | Cc1c(C(=O)O)sc2nc(CSc3ncc(C(F)(F)F)cc3Cl)[nH]c(=O)c12 | 3.11% (inactive) | 6.43 |  | 
42 | Fc1ccccc1CNc1ccc(Cl)cc1 | 12.9% (inactive) | -4.41 |  | 
43 | CCC(c1nnnn1Cc1ccco1)N1CCN(C(=O)c2ccco2)CC1 (stereo not given) | 3.59% (inactive) | 0.561 |  | 
44 | CCOCCCN1CN(S(=O)(=O)c2ccc(Cl)cc2)c2nc3ccccc3nc21 | 14.5% (inactive) | -11.9 |  | 
45 | COC(=O)COc1ccc(S(=O)(=O)Nc2ccc(NC(C)=O)cc2)cc1 |  | -0.0647 |  | 3.66 µM (active)
46 | C=CCN(C(=O)Cn1c(C(=O)OC)cc2oc(C)cc21)c1ccccc1 |  | -13 | inactive | 
47 | COc1cc(Cl)c(S(=O)(=O)NCCCn2ccnc2)cc1Cl | -3.68% (inactive) | 29 |  | 
